24 compounds from PubChem BioAssay (NCATS) can be followed below.

The target of assay [1] is Cytochrome P450 3A4 (Homo sapiens) (UniProt P08684). In words: qHTS Assay for Inhibitors and Substrates of Cytochrome P450 3A4 (AID 884). Note: series mostly up to about 57 µM; % is set by controls: 0 for no effect and ±100 for the full control effect; nearly all actives have a fitted effect of over 50% in size. The procedure, abridged:
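20 nM human CYP3A4 with 25 uM Luciferin-PPXE (at KM) in 200 mM KPO4, preincubated 10 min with compound; NADPH regeneration started a 60 min RT reaction. Luciferin detected by luminescence, normalized to 57 uM ketoconazole as full inhibition.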

The nature of assay [2]: Confirmation and Secondary Assay for Modulators of Hemoglobin Beta Chain Splicing at IVS2 654 locus (AID 910).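 Note: HeLa cells stably carrying EGFP split by mutant beta-globin IVS2-654 intron; per-well total GFP intensity by laser scanning cytometry after 2-day treatment; % of control where 0% means no effect.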 Put shortly: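 Readout: per-well total peak green fluorescence (488 nm ex, 500–520 nm em) from objects 5–250 µm, reflecting correct splicing of an EGFP-654 reporter. Compounds were applied for 2 days at 37 °C to overnight-plated HeLa EGFP-654 cells; controls were DMSO and 500 nM IVS2-654 PNA.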

The nature of assay [3]: Confirmation and Secondary Assay for Modulators of Hemoglobin Beta Chain Splicing at IVS2 705 locus (AID 930).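 Note: HeLa cells stably expressing the EGFP-705 splicing reporter; GFP fluorescence per well restored by corrected splicing of the IVS2-705 intron in EGFP; series mostly up to about 46 µM; % of control where 0% means no effect.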 Put shortly:
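HeLa IVS2-705 EGFP reporter cells, 500/well, compound 2 d at 37C; correct splicing yields fluorescent EGFP. Control: 500 nM antisense PNA. Read-out: total peak GFP intensity.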

The target of assay [4] is Cytochrome P450 2C19 (Homo sapiens) (UniProt P33261). In words: qHTS Assay for Inhibitors and Substrates of Cytochrome P450 2C19 (AID 899). Note: nearly all actives have a fitted effect of over 60% in size. Note: potency is the fitted concentration of half-maximal effect. The procedure, abridged: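 Luminescence readout of luciferin formed from 10uM Luciferin-H EGE (KM level) by 5 nM CYP2C19 in 50mM KPO4. 60 min NADPH-driven reaction at 37C after 10 min compound preincubation; data scaled to 57uM ketoconazole inhibition.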
Sequence of Cytochrome P450 2C19 (Homo sapiens) (P33261 whole entry, looked up): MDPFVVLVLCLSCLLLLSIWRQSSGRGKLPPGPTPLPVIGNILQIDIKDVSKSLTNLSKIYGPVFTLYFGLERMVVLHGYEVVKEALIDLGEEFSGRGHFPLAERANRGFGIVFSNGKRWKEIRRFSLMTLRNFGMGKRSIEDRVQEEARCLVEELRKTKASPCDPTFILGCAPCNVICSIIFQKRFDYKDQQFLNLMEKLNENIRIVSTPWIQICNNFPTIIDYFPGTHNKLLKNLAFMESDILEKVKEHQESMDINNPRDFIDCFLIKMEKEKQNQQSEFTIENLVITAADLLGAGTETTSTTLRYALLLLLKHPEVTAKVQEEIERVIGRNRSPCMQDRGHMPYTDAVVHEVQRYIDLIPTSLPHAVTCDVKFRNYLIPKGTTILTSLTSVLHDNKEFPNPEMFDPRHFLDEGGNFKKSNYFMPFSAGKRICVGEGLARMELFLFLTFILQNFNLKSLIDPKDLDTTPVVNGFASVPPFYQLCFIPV

A short description of assay [5]: MultiTox-Fluor Cytotoxicity Assay - LYMP1-001 - Dead Cells (AID 946).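 Note: cells exposed to compound for 16 h.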 Note: potency is the fitted concentration of half-maximal effect. The procedure, abridged:
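Seed 2500 LYMP1-001 cells/well, incubate 5 hr at 37 C; add compound, 16 hr at 37 C; add MultiTox-Fluor reagent, 60 min RT; read dead-cell fluorescence Ex/Em=485/520. Normalize to DMSO and 15 uM tetraoctylammonium bromide.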

Assay [6] is described as follows: MultiTox-Fluor Cytotoxicity Assay - LYMP1-001 - Live Cells (AID 947). Note: potency is the fitted concentration of half-maximal effect.
A short description of assay [7]: MultiTox-Fluor Cytotoxicity Assay - LYMP1-002 - Live Cells (AID 955).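 Note: cells exposed to compound for 16 hours.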 Note: potency is the fitted concentration of half-maximal effect. The procedure, abridged: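 Read-out is live-cell protease activity (cell-permeant GF-AFC substrate, fluorescence Ex/Em=405/510), where a decrease indicates acute toxicity. Human lymphoblastoid cells were treated 16 hours at 37 C in a concentration series, and AC50 values came from standard Hill modelling.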

Assay [8] addresses Cytochrome P450 3A4 (Homo sapiens) (UniProt P08684). In words: qHTS Assay for Activators of Cytochrome P450 3A4 (AID 885). Note: nearly all actives have a fitted effect of over 65% in size. The procedure, abridged:
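Steps: enzyme/substrate mix dispensed; compound added, 10 min RT; NADPH regeneration solution added, 60 min RT; luciferin detection buffer stops reaction; 20 min later luminescence measured.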
In general terms: Quantitative high-throughput screening tests each substance at several concentrations.

Assay [9] addresses Cytochrome P450 2D6 (Homo sapiens) (UniProt P10635). Kind of assay: qHTS Assay for Inhibitors and Substrates of Cytochrome P450 2D6 (AID 891). Note: nearly all actives have a fitted effect of over 60% in size. The procedure, abridged:
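Human CYP2D6 (5 nM) with 30 uM Luciferin-ME EGE (at Km) in 100 mM KPO4, compound preincubated 10 min, then NADPH regeneration system for 60 min at room temperature. Luciferin read by luminescence; normalized to 1.43 uM quinidine.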

Assay [10] can be described thus: qHTS Assay for Identification of Small Molecule Agonists for Hypoxia Response Element Signaling Pathway (AID 914; active = well fitted activation curve with a large enough effect in the signal ratio, with a control signal flat, not every such curve was filed as active; the % refers to the signal ratio; note: % of control where 0% means no effect). The conditions noted are these: ME-180 (cervical carcinoma) HRE-bla reporter, beta-lactamase ratio, CoCl2, 17 h; active compounds read high. Put shortly:
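HRE-bla ME-180 assay for agonist-like enhancement of an EC50 CoCl2 stimulus: 17 h at 37 degrees Celsius, CCF4 for 2.5 h, ratiometric 460/530 nm signal converted to %Activity and fitted to AC50.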

Assay [11] concerns the target Pyruvate kinase (Leishmania mexicana) (UniProt Q27686). In words: qHTS Validation Assay for Inhibitors of Leishmania Mexicana Pyruvate Kinase (AID 945).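 Note: 0% = DMSO only neutral control wells.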 The procedure, abridged: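 Eight-point qHTS titrations; enzyme 0.2 nM LmPYK (E451W mutant); substrates 0.5 mM PEP, 0.1 mM ADP; 7 mM MgCl2; 1 h room temperature; PKLight luminescence normalized to neutral control.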

The target in assay [12] is Pyruvate kinase PKM (Homo sapiens) (UniProt P14618). In words: qHTS Assay for Activators of Human Muscle Pyruvate Kinase (AID 954; active = well fitted curve in the direction sought with a large enough effect, not every such curve was filed as active;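 note: 0% = uninhibited enzyme and -100% = no enzyme or full thiadiazolimine inhibition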). Put shortly:
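Reaction: 0.1 nM purified PKM2 with 0.5 mM phosphoenolpyruvate and 0.1 mM ADP, room temperature, 1 h. Readout: luciferase-based ATP luminescence after stop reagent. Activators judged against a 0.3 nM enzyme column.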

Each structure is given as a SMILES string. Unmarked numbers belong to inactive results. Records with an inconclusive call do not appear. The source made the active and inactive calls. Unless noted, calls come from the whole dose curve; as a rule, active = well fitted curve in the direction sought with a large enough effect; inconclusive = small, poorly fitted or top-dose-only effect, or another doubt; inactive = no such curve, though single readings can be large; an effect the other way counts as inactive or inconclusive. Peptide text beside a SMILES is read from it.

Sequence of Cytochrome P450 3A4 (Homo sapiens) (P08684 whole entry, looked up): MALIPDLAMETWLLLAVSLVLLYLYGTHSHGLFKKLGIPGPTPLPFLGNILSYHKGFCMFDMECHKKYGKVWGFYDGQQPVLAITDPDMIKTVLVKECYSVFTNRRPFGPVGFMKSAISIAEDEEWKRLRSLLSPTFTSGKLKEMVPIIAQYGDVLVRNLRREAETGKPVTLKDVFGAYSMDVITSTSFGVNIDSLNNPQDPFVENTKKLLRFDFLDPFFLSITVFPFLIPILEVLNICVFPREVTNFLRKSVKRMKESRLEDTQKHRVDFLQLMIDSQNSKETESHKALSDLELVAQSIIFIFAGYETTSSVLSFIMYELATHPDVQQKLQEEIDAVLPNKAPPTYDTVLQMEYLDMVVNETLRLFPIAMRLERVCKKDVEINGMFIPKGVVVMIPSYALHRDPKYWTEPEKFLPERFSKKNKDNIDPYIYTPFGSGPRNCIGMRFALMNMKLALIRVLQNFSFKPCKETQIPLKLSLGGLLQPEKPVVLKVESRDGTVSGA
Sequence of Cytochrome P450 2D6 (Homo sapiens) (P10635 whole entry, looked up): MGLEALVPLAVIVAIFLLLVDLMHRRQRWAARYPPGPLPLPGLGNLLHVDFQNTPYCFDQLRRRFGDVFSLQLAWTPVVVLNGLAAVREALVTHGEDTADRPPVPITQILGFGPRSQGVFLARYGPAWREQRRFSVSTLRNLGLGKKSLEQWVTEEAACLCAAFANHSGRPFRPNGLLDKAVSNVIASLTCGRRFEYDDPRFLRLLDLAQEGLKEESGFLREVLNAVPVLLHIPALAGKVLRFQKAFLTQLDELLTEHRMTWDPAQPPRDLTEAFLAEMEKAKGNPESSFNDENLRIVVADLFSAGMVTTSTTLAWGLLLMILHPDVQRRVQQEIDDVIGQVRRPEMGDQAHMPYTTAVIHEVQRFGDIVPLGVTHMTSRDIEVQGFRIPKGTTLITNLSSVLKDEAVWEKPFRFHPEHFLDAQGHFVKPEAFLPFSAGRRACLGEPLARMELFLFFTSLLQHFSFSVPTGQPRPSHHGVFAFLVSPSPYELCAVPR
Sequence of Pyruvate kinase PKM (Homo sapiens) (P14618 whole entry, looked up): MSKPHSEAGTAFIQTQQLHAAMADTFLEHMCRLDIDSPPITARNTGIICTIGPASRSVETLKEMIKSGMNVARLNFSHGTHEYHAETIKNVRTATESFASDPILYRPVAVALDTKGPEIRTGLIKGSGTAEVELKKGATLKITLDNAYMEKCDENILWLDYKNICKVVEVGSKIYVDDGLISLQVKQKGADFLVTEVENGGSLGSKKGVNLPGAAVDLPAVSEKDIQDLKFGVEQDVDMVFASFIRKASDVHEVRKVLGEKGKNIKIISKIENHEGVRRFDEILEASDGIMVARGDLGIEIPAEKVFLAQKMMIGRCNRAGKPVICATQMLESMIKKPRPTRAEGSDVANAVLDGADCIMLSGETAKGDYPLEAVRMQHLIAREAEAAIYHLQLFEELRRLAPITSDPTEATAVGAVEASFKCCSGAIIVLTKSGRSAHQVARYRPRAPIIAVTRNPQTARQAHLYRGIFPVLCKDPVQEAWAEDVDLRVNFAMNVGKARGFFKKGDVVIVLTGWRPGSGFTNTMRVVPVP
Sequence of Pyruvate kinase (Leishmania mexicana) (Q27686 2-499 E452W): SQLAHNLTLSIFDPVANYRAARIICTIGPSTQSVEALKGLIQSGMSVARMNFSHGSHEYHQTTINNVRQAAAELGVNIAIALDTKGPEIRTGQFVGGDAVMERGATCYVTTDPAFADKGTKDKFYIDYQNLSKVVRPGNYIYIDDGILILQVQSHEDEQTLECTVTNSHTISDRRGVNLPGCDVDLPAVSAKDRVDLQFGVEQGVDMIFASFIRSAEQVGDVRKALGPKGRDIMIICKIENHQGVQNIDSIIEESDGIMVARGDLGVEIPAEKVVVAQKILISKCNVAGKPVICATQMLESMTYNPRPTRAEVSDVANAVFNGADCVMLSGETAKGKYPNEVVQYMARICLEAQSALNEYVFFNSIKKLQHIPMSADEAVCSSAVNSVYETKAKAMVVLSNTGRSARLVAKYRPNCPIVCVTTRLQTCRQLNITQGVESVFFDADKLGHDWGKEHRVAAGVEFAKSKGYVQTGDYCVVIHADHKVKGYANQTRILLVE

With `Cc1cc(C2CCCCC2)n(O)c(=O)c1`, the Potency result in assay [1], in [2] and in assay [3] was “inactive” in each case.

On to `CCc1nc(N)nc(N)c1-c1ccc(Cl)cc1`, for which, in assay [4], the call was inactive. Further, the Potency result in assay [2], in assay [3], in [5], in [6] and in assay [7] was “inactive” throughout.

With `Nc1cc(C(Cl)=C(Cl)Cl)c(S(N)(=O)=O)cc1S(N)(=O)=O`, the Potency result in assay [2] and in [3] was “inactive” in each case.

`Nc1nc(Cl)nc2c1ncn2[C@H]1C[C@H](O)[C@@H](CO)O1`: the Potency entry in [1], in [2] and in [3] was “inactive” in each case.

For `O=C(NC(Cc1cc(=O)[nH]c2ccccc12)C(=O)O)c1ccc(Cl)cc1` (centres undefined), the Potency result in [1], in assay [2] and in [3] was “inactive” throughout.

On to `COC(=O)C1=C(C)NC(C)=C(C(=O)OC(C)C)C1c1cccc2nonc12` (centres undefined), for which the call in [8] was inactive.

For the compound `CC(=O)Nc1ccc(O)cc1`, the compound was called inactive in [9] and in assay [4]. Besides, the Potency entry in assay [5], in assay [6] and in assay [7] was “inactive” in each case.

Take `Cc1cccc(CN2CCN(C(c3ccccc3)c3ccc(Cl)cc3)CC2)c1` (centres undefined): the compound was called inactive in assay [8]. Besides, the Potency result in assay [2] and in assay [3] was “inactive” throughout.

Consider `O=c1oc2cc(O)ccc2s1`, for which the Potency result in [1], in assay [2] and in [3] was “inactive” in each case.

Turning to `CCN(CCO)CCCC(C)Nc1ccnc2cc(Cl)ccc12` (centres undefined), the Potency entry in assay [2] and in assay [3] was “inactive” each time.

`CS(=O)(=O)OCCCCOS(C)(=O)=O`: the Potency result in [1], in [2], in [3], in [5], in [6] and in [7] was “inactive” each time.

For the compound `CCCCC(CC)COC(=O)C(C#N)=C(c1ccccc1)c1ccccc1` (centres undefined), the Potency result in assay [1], in [5], in assay [6] and in assay [7] was “inactive” throughout.

Take `NS(=O)(=O)c1cc(C(=O)O)c(NCc2ccco2)cc1Cl`: the Potency result in assay [2], in [3], in assay [5], in assay [6] and in assay [7] was “inactive” throughout. In addition, the activation in assay [10] was -15.7%.

For `O=C(O)c1cn(-c2ccc(F)cc2)c2cc(N3CCNCC3)c(F)cc2c1=O`, the Potency result in [1], in assay [2] and in [3] was “inactive” each time.

Regarding `Cc1ncc([N+](=O)[O-])n1CC(C)O` (centres undefined), the Potency entry in assay [1], in assay [2] and in assay [3] was “inactive” each time.

As for `O=C(c1ccccc1)c1ccc2n1CCC2C(=O)O` (centres undefined), the Potency result in [1], in [2] and in [3] was “inactive” each time.

With `CC(=O)N1CCN(c2ccc(OC[C@H]3CO[C@](Cn4ccnc4)(c4ccc(Cl)cc4Cl)O3)cc2)CC1`, the Potency entry in assay [11] was “inactive”. The compound was called inactive in [12].

As for `O=C(O)c1cc(=O)c2c(OCC(O)COc3cccc4oc(C(=O)O)cc(=O)c34)cccc2o1`, the Potency entry in assay [1], in assay [2] and in assay [3] was “inactive” in each case.

Regarding `CC1Cc2ccccc2N1NC(=O)c1ccc(Cl)c(S(N)(=O)=O)c1` (centres undefined), the Potency result in [1], in assay [2] and in [3] was “inactive” throughout.

Take `Cc1ccc(C)c(OCCCC(C)(C)C(=O)O)c1`: the Potency result in assay [1], in assay [2], in [3], in [5], in assay [6] and in assay [7] was “inactive” throughout.

On to `COC(=O)[C@H](Cc1ccccc1)NC(=O)[C@@H](N)CC(=O)O` (H-Asp-Phe-OMe), for which the Potency entry in assay [1], in [5], in assay [6] and in assay [7] was “inactive” each time.

For `O=C1c2c(O)cc(O)cc2OC(c2ccc(O)c(O)c2)C1O` (centres undefined), in assay [8], the call was inactive.

With `CN(C)c1ccc2nc3ccc(=[N+](C)C)cc-3sc2c1`, the Potency was 10 µM (active) in assay [5], 10 µM (active) in assay [6] and 12.6 µM (active) in assay [7].

For the compound `O=C(NCCO[N+](=O)[O-])c1cccnc1`, the Potency in [4] is 3.98 µM (active).
